Structures are written as SMILES. Activity calls are given as the source filed them.

Assay [1] concerns Wnt5a (protein binding on small-molecule microarray). Put plainly: small molecules binding Wnt5a protein – biophysical, small-molecule microarray, 635/667 nm fluorescence, primary screen (AID 1142).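 Note: fluorescence read at 667 nm with signal to noise per printed feature.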 Conditions: 635 nm fluorescence, higher = more signal.
Assay [2] in a line: ATP-based viability of Huh7 replicon cells – cell-based, CellTiter-Glo luminescence, basal, 48 h, cytotoxicity control for HCV replication inhibitor project, primary screen (AID 1143).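 Note: Huh7 hepatoma cells carrying a hepatitis C replication reporter with no stimulus; test concentration not given here.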 Conditions: higher = more signal, called active from +8 up or from −8 down.
The nature of assay [3]: basal CRE-LacZ reporter activity in PC12 – cell-based, unstimulated, primary screen (AID 1145). Conditions: no forskolin, luminescence, 4.5 h, higher = more signal, called active from +8 up or from −8 down.
The nature of assay [4]: forskolin-driven CRE-LacZ activity in PC12 – cell-based, CRE-LacZ reporter, forskolin-stimulated, primary screen (AID 1146).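 Note: PC12 cells with 6xCRE LacZ reporter stimulated by forskolin 10 µM; beta-galactosidase reporter signal reflecting CREB driven transcription.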 Conditions: luminescence, 4.5 h, higher = more signal, called active from +8 up or from −8 down.
Assay [5] addresses Streptavidin (Streptomyces avidinii) (UniProt P22629). The experiment in a line: compounds binding control protein streptavidin – biophysical, small-molecule microarray, 635/667 nm fluorescence, artefact control for SMM compound annotation, primary screen (AID 1147).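 Note: signal reflects streptavidin binding to arrayed compounds as a control protein.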 The following applies: higher = more signal.
Assay [6] can be described thus: probe aInhba binding on compound microarray – biochemical, small-molecule microarray, 635/667 nm fluorescence, primary screen (AID 1148).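 Note: score merges 667nm spot fluorescence with signal-to-noise for antibody binding to printed compounds.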 The following applies: higher = more signal.
For assay [7], the target named is Torsin-1A (Homo sapiens) (UniProt O14656). The experiment in a line: TOR1A wild-type binding on microarray – cell lysate, small-molecule microarray, lysate, 635/667 nm, primary screen (AID 1149). The following applies: COS7 hTOR1A-WT lysate, 635 nm fluorescence, higher = more signal.
For assay [8] the target is unchanged. The experiment in a line: torsin A mutant lysate binding on microarrays – cell lysate, small-molecule microarray, COS7 lysate, 635/667 nm fluorescence, primary screen (AID 1150).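 Note: score pools 667 nm emission and signal to noise measuring lysate protein binding.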 Conditions: COS7 hTOR1A mutant lysate, 635 nm fluorescence, higher = more signal.
Assay [9] concerns Sonic hedgehog protein (Shh). Put plainly: Sonic hedgehog microarray binding compounds – biochemical, small-molecule microarray, 635/667 nm fluorescence, primary screen (AID 1151).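 Note: Shh protein binding to compounds spotted on small-molecule microarray slides; score combines spot fluorescence intensity with signal-to-noise across triplicate slides.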 Conditions: 635 nm fluorescence, higher = more signal.
Assay [10] in a line: optical density shifts of acrAB sulA E. coli – strain DRC41, OD650, 48 h, E. coli filamentation inducer project, primary screen (AID 1152).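 Note: E. coli MC1000 strain DRC41 lacking acrAB efflux pump and sulA.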 Conditions: higher = more signal, called active from +8 up or from −8 down.
Assay [11] can be described thus: probe aLefty1 binding on compound microarray – biochemical, small-molecule microarray, 635/667 nm fluorescence, primary screen (AID 1153).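 Note: score merges spot fluorescence with signal-to-noise ratio from the scanned slide images.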 Conditions: higher = more signal.
The nature of assay [12]: plasmodial surface anion channel blockers, osmotic lysis – cell-based, P. falciparum Indochina, OD700, 1 h, primary screen (AID 1154). The following applies: P. falciparum Indochina infected RBC osmotic lysis, higher = more signal, called active from +8 up or from −8 down.
The nature of assay [13]: plasmodial surface anion channel blockers, osmotic lysis – cell-based, P. falciparum Indochina, OD700, 2 h, primary screen (AID 1155).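 Note: lysis reports solute entry through the parasite surface anion channel PSAC.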 Conditions: P. falciparum Indochina infected erythrocytes, higher = more signal, called active from +8 up or from −8 down.
Assay [14] is described as follows: changes in parasitized red cell lysis, either direction – P. falciparum Indochina, OD700, 3 h, PSAC antagonist project, primary screen (AID 1156). Conditions: P. falciparum-infected erythrocytes, osmotic lysis, higher = more signal, called active from +8 up or from −8 down.
The nature of assay [15]: plasmodial surface anion channel blockers, osmotic lysis – cell-based, P. falciparum Indochina, OD700, 18 h, primary screen (AID 1157). Conditions: P. falciparum Indochina infected erythrocytes, osmotic lysis OD700, 18 h; higher = more signal, called active from +8 up or from −8 down.
The nature of assay [16]: S6 kinase pathway phospho-S6 level changes – cell-based, A549, cytoblot, luminescence, serum-stimulated, primary screen (AID 1158).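 Note: serum-stimulated A549 lung adenocarcinoma cells; signal is phosphorylated S6 detected by cytoblot immunostaining with HRP secondary.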 The following applies: 5 h, higher = more signal.
The target in assay [17] is NADPH oxidase 2 (Homo sapiens) (UniProt P04839). The experiment in a line: compounds shifting NOX2 Amplex Red fluorescence – cell-based, HEK293-NOX2, PMA-stimulated, NOX inhibitor project, primary screen (AID 1159). Note: test concentration not given here. Conditions: 45 min, higher = more signal, called active from +8 up or from −8 down.
For assay [18], the target named is NADPH oxidase 4 (Homo sapiens) (UniProt Q9NPH5). The experiment in a line: compounds shifting NOX4 Amplex Red fluorescence – cell-based, HEK293-NOX4, tetracycline-induced, NOX inhibitor project, primary screen (AID 1160). The following applies: HEK293-NOX4, Amplex Red H2O2 fluorescence, 45 min; higher = more signal, called active from +8 up or from −8 down.
The target of assay [19] is NADPH oxidase 5 (Homo sapiens) (UniProt Q96PH1). Put plainly: compounds shifting NOX5 Amplex Red fluorescence – cell-based, HEK293-NOX5, NOX inhibitor project, primary screen (AID 1161). Conditions: HEK293-NOX5, ionomycin, 45 min, higher = more signal.
The nature of assay [20]: compound effects on lung adenocarcinoma cell viability – A549, calcein-AM fluorescence, 48 h, basal, profiling panel (AID 1162). Note: test concentration not given here. Conditions: higher = more signal.

Sequence of NADPH oxidase 5 (Homo sapiens) (Q96PH1 whole entry, looked up): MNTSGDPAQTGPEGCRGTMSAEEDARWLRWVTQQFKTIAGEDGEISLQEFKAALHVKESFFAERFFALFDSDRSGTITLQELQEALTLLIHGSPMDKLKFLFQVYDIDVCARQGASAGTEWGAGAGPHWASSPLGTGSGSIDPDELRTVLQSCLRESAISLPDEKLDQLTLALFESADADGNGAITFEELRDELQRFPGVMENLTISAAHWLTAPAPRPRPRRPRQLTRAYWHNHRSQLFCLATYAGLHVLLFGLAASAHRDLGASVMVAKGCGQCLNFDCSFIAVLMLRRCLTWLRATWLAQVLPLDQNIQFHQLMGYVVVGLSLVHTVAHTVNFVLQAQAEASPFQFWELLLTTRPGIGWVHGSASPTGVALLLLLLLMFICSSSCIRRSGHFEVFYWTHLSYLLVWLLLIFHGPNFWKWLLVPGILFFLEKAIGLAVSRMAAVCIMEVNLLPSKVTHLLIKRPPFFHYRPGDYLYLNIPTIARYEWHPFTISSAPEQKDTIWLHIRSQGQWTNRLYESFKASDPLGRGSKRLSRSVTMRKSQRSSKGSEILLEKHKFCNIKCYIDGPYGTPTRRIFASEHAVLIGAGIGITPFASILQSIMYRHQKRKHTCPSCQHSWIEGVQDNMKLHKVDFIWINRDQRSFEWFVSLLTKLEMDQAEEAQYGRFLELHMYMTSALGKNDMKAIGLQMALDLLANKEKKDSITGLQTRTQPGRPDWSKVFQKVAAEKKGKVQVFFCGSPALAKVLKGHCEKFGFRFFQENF
Sequence of Torsin-1A (Homo sapiens) (O14656 whole entry, looked up): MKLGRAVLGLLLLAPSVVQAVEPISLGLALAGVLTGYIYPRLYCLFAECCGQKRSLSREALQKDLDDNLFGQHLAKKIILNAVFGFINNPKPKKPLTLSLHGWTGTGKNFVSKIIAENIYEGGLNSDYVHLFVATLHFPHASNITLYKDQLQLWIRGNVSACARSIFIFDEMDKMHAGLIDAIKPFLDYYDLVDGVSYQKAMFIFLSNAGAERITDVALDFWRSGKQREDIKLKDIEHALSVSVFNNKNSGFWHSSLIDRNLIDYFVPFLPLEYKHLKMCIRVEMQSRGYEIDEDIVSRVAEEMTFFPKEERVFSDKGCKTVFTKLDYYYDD
Sequence of Streptavidin (Streptomyces avidinii) (P22629 whole entry, looked up): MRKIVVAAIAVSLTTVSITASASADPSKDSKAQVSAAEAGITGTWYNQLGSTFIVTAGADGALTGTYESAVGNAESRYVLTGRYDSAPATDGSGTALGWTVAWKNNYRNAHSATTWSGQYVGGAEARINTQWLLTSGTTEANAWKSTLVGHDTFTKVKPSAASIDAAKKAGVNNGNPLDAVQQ
Sequence of NADPH oxidase 2 (Homo sapiens) (P04839 whole entry, looked up): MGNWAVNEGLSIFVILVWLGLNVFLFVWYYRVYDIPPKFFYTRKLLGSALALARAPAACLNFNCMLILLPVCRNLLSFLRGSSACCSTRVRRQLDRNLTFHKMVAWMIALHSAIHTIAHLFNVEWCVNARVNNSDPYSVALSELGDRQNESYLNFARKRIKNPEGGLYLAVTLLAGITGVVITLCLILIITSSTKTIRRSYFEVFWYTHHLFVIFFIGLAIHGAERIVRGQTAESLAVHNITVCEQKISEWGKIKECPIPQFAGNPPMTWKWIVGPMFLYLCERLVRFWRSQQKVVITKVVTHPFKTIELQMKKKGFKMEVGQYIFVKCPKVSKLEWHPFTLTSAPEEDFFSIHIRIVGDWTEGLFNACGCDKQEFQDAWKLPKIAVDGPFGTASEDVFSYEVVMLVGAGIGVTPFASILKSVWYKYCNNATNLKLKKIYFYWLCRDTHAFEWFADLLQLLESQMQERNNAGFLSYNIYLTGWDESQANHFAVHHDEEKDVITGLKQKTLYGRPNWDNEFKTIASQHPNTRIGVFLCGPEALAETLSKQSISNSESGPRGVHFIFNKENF
Sequence of NADPH oxidase 4 (Homo sapiens) (Q9NPH5 whole entry, looked up): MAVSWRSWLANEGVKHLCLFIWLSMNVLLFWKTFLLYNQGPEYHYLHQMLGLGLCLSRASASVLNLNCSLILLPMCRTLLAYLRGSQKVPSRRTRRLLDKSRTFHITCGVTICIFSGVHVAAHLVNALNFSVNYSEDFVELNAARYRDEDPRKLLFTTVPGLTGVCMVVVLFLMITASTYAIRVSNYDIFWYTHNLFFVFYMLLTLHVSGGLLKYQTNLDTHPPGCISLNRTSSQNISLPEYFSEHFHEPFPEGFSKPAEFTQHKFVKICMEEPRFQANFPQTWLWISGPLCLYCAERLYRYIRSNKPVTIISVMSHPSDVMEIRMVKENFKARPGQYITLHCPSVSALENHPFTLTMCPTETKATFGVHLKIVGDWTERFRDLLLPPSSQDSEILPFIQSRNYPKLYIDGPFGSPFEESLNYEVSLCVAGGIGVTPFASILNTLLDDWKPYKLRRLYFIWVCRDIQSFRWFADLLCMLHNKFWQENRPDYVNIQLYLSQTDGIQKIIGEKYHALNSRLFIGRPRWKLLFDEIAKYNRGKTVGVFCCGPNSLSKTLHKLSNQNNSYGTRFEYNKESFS

For `C=CC[C@@]1(C(=O)NCc2ccccc2)N=C(c2ccc(OCCCO)cc2)O[C@@H]1c1ccccc1`, the composite z-score was 0.102 in assay [1]; 0.344 in assay [5]; 0.0582 in [6]; 0.161 in the assay with Torsin-1A (Homo sapiens) [7]; 0.551 with Torsin-1A (Homo sapiens) [8]; -0.435 in assay [9]. The compound also had a composite z-score in assay [11] of 0.399. In addition, the z-score in assay [2] is -4.6 (inactive); in assay [3], -0.16 (inactive); in assay [4] it was -1.56 (inactive); in assay [10], 2.48 (inactive); in [12], 24.4 (active); in [13], 11.3 (active). Further, the z-score in assay [14] was 2.34 (inactive); in [15] it was 0.546 (inactive); in [16], 1.46; in assay [17] it was -0.189 (inactive); in assay [18] it was 0.956 (inactive); in assay [19], -1.14. Besides, in assay [20], the z-score is -0.506.

Regarding `CC(C)C(=C=CC[C@@H](O)c1ccc(CO)o1)CCO`, the composite z-score in assay [1] is 0.502; in [5] it was -0.294; in assay [6] it was -0.0986; with Torsin-1A (Homo sapiens) [7], 1.65; with Torsin-1A (Homo sapiens) [8], 0.289; in assay [9] it was 1.48. The compound further had a composite z-score in [11] of -0.147. For the same compound, the z-score in assay [2] was -0.105 (inactive); in [3] it was 0.681 (inactive); in assay [4], -1.82 (inactive); in assay [10], 1.38 (inactive); in assay [12], 1.95 (inactive); in assay [13], 0.236 (inactive). For the same compound, the z-score in [14] was 0.311 (inactive); in [15], 0.0124 (inactive); in [16], -0.109; in assay [17] it was 1.62 (inactive); in [18], 1.64 (inactive); in assay [19] it was 1.49. Further, the z-score in assay [20] is 2.76.

As for `COCCCNC(=O)[C@@]1(Cc2ccccc2CN=[N+]=[N-])COC(c2ccc(OCCCO)cc2)=N1`, the composite z-score was 1.18 in assay [1]; 0.257 in assay [5]; 0.283 in assay [6]; 1.22 with Torsin-1A (Homo sapiens) [7]; 0.669 with Torsin-1A (Homo sapiens) [8]; 0.13 in assay [9]. This compound came in with a composite z-score in assay [11] of 0.961. The z-score is -3.41 (inactive) in [2]; -0.94 (inactive) in assay [3]; -2.58 (inactive) in [4]; 2.58 (inactive) in [10]; 26.7 (active) in assay [12]; 22 (active) in assay [13]. The z-score in [14] was 3.17 (inactive); in assay [15], 3.5 (inactive); in assay [16] it was 0.989; in assay [17] it was -2.47 (inactive); in assay [18], -1.03 (inactive); in assay [19], -2.89. Also, in [20], the z-score was 0.395.

For `COCCOC(=O)N1C(=O)[C@@]2(c3ccccc31)[C@H](C(=O)Nc1nc3ccccc3s1)[C@H]1C(=O)O[C@H](c3ccccc3)[C@H](c3ccccc3)N1[C@@H]2c1ccc(O)cc1`, the composite z-score is 0.418 in assay [1]; 0.511 in assay [5]; 0.263 in assay [6]; 0.815 with Torsin-1A (Homo sapiens) [7]; -0.06 with Torsin-1A (Homo sapiens) [8]; 2.07 in [9]. This compound also yielded a composite z-score in assay [11] of 0.577. Also, the z-score is -3.59 (inactive) in assay [2]; -0.199 (inactive) in assay [3]; -0.395 (inactive) in assay [4]; 2.37 (inactive) in assay [10]; 10.9 (active) in assay [12]; 5 (inactive) in [13]. Further, the z-score is 1.67 (inactive) in [14]; 2.06 (inactive) in assay [15]; 1.92 in assay [16]; -0.333 (inactive) in [17]; -0.395 (inactive) in assay [18]; 1.28 in assay [19]. The z-score in assay [20] was 0.751.
